Sampled rows, rich in hits. Any-hit rate of the full collection: about 0.83%.
NCOA3 inh = SRC3 coactivator transcriptional activity inhibitors, primary screen, cell-based, luminescence. Nuclear receptor coactivator 3 (Homo sapiens), Q9Y6Q9. hit rate 0.17% among 360,000. AID 588352, 2011. inhibition, % at 3.6 µM. HEK293 GAL4-SRC3 luciferase reporter;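 active means inhibition above a per-campaign cutoff, the mean of all compounds plus 3 SD, cut at about 60% in these data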;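 further: 0% = DMSO-treated cells and 100% = gossypol-treated cells at 36 µM; higher means less SRC3-driven luciferase light from the GAL4 reporter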
NR5A2 inv ag = LRH-1 (NR5A2) inverse agonists, primary screen, cell-based, luminescence, HEK293T, StAR-luciferase reporter; inhibition, % at 3.6 µM; LRH-1 transfected, 24 h; hit rate 0.13% among 360,000; AID 602396, 2012; Nuclear receptor subfamily 5 group A member 2 (Homo sapiens), O00482;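 active means inhibition above the mean inhibition of all tested compounds plus 3 SD, cut at about 73% in these data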;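 further: 0% = DMSO wells and 100% = reporter-only cells lacking LRH-1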
Gli-Sufu antag = Gli-Sufu pathway antagonists, primary screen, luciferase luminescence, Sufu-KO-LIGHT cells, uHTS. Sufu-KO-LIGHT fibroblasts, Gli luciferase reporter luminescence. inhibition, % at 5 µM. hit rate 0.74% among 340,000. AID 588413, 2011;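 active means inhibition above about 55%, limit read from the data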;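 further: 0% = DMSO-treated cells and 100% = wells with medium but no cells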
NCOA1 inh = SRC1 coactivator transcriptional activity inhibitors, primary screen, cell-based, luminescence | HEK293 GAL4-SRC1 luciferase reporter | AID 588354, 2011 | hit rate 0.12% among 360,000 | inhibition, % at 3.6 µM | Nuclear receptor coactivator 1 (Homo sapiens), Q15788;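 active means inhibition above the campaign mean plus 3 SD, with each screening campaign given its own cutoff, cut at about 60% in these data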;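 further: 0% = DMSO treated cells and 100% = gossypol at 36 µM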
Target sequence (Q15788 whole entry, looked up, the tested form may be a part): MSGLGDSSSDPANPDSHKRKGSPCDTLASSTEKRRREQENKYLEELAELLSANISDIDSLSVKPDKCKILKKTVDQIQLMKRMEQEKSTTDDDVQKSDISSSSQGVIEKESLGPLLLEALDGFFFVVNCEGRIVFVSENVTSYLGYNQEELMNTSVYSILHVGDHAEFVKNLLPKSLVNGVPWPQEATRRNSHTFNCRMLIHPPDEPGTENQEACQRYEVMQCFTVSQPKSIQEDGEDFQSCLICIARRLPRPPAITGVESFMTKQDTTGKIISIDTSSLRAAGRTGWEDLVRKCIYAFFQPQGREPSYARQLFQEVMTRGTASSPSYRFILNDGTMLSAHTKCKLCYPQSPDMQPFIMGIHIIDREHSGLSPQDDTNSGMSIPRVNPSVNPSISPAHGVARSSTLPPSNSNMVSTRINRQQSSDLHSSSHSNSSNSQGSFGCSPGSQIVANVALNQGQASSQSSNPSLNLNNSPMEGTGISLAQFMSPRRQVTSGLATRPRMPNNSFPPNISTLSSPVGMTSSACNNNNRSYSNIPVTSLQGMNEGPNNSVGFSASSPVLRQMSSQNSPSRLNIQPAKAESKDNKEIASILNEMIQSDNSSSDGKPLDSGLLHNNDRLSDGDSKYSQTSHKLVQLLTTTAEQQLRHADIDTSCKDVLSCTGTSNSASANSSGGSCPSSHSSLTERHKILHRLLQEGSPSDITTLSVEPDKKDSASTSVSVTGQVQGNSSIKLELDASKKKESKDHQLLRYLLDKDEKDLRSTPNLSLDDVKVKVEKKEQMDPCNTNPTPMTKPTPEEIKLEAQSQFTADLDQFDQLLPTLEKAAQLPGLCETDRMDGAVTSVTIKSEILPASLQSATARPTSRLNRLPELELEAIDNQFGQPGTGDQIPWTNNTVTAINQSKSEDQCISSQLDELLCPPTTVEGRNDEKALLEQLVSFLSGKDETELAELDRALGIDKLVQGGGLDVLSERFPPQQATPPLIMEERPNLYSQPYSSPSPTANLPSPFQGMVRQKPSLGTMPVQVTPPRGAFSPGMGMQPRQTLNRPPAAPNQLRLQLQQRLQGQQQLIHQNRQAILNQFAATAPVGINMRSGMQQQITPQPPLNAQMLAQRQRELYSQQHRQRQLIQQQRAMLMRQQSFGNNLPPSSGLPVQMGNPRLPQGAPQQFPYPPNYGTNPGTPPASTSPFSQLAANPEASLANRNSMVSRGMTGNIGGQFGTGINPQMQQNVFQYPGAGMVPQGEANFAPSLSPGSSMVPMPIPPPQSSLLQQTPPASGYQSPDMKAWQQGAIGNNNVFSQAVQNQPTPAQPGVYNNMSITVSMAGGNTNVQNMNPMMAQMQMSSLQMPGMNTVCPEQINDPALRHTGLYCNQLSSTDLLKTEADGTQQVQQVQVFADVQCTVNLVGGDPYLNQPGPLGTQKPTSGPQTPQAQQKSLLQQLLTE
NCOA2 inhibitor = inhibition of GAL4-SRC2 driven luciferase reporter, primary screen, SRC2 inhibitor project, cell-based, luminescence. Nuclear receptor coactivator 2 (Homo sapiens), Q15596. HEK293 GAL4-SRC2 luciferase reporter. inhibition, % at 9 µM. hit rate 0.17% among 370,000;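 active means inhibition above the mean inhibition of all tested compounds plus 3 SD, set per campaign, cut at about 52% in these data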;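 further: 0% = DMSO treated cells and 100% = cells given Gossypol at 36 µM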
Gli antag conf = Gli-SUFU pathway antagonists, confirmation, single concentration, luciferase luminescence, Sufu-KO-LIGHT cells; shares compounds with Gli-Sufu antag; Gli luciferase reporter; inhibition, % at 5 µM; hit rate 40% among 2,500; AID 602428, 2012;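 active means mean inhibition at 5 µM reaching about 45%, limit read from the data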;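 further: plate controls were DMSO-treated cells for no effect and wells lacking cells for full effect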
Gli cytotox = cytotoxicity in Sufu-KO-LIGHT cells, confirmation, cytotoxicity control for Gli-SUFU antagonist project, cell-based, ATP luminescence, single concentration; shares compounds with Gli-Sufu antag; hit rate 32% among 2,500; cytotoxicity, % at 5 µM;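 active means mean cytotoxicity at 5 µM above about 25%, limit read from the data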;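 further: cells exposed to compound overnight for roughly 16 to 18 hours; plate controls were DMSO wells with cells for no effect and medium without cells for full effect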
Wnt3a counter = Wnt3a reporter signal inhibition, confirmation, counter-screen for Gli-SUFU antagonist project, Wnt-LIGHT cells, luminescence, single concentration | shares compounds with Gli-Sufu antag | Wnt3a-driven luciferase reporter | inhibition, % at 6.25 µM | hit rate 20% among 2,500;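 active means mean inhibition above about 25%, limit read from the data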
* marks the source's active call; other numbers are inactive results; . = no result shown.

SMILES | NCOA3 inh | NR5A2 inv ag | Gli-Sufu antag | NCOA1 inh | NCOA2 inhibitor | Gli antag conf | Gli cytotox | Wnt3a counter
C=CCNC(=O)c1ccc(CN2CCC(Cc3ccccc3)CC2)cc1 | 17.6 | -17.4 | 55.9* | -23.0 | 18.5 | 16.2 | 18.1 | -5.9
CNC(=O)C(=O)Nc1cc2c3c(c1)CCN3C(=O)CC2 | 0.5 | 4.6 | 95.5* | 12.9 | -11.5 | 18.7 | 5.3 | 2.6
OC(c1ccccc1)(c1ccccc1)C1CCN(CCCNc2ccc(Cl)cc2Cl)CC1 | . | . | . | . | -24.6 | . | . | .
Cc1ccc(C#N)c(SCc2cc3c(cc2Cl)OCO3)n1 | 5.0 | 11.2 | -3.3 | -2.6 | -24.5 | . | . | .
COc1cccc(-n2cc(CN(C)Cc3nc(Cc4cccc(F)c4)no3)cn2)c1 | 15.8 | 2.5 | -5.5 | -2.6 | 10.2 | . | . | .
COC(=O)C[C@H]1CC[C@@H]2[C@@H](COc3ccc(NS(=O)(=O)c4ccccc4Cl)cc3C(=O)N2C)O1 | . | . | . | . | -19.2 | . | . | .
COc1ccc(CCNC(=O)Cn2ncc3c2-c2cc(C)ccc2OC3)cc1 | . | . | . | . | -5.7 | . | . | .
COc1cccc(CN2CC(C(=O)NCCOc3ccccc3F)CCC2=O)c1 (stereo not drawn) | -2.0 | -11.1 | 59.5* | 5.3 | -0.2 | 35.8 | 15.4 | -39.0
O=C1C(Cl)=C(N2CCCCC2)C(=O)N1c1ccccc1Cl | 2.0 | 3.3 | 59.6* | 21.9 | 6.2 | 19.6 | 19.1 | 1.3
CN1CCN(c2ccccc2/C=N/NC(=O)c2cccnc2)CC1 | -5.0 | 4.3 | 66.0* | 4.8 | 7.9 | 26.2 | 9.0 | 4.5
C=C(C)CSc1nc2sc3c(c2c(=O)n1C1CCCCC1)CCN(C)C3 | 6.7 | 3.2 | 58.1* | -110.1 | -2.2 | 47.2* | 25.0* | -7.0
CCOc1ccccc1NS(=O)(=O)c1ccc(-c2cnc(C3CC3)o2)cc1 | 16.4 | 24.1 | 55.4* | -14.1 | 15.3 | 59.3* | 56.3* | -12.3
Cc1ccccc1OCCn1cc(C(=S)N2CCCC2)c2ccccc21 | 3.4 | -25.3 | 0.5 | 0.0 | -15.4 | . | . | .
CCOC(=O)N1CCN(C(=O)CSc2ccc3nnc(-c4ccccn4)n3n2)CC1 | -0.4 | -21.7 | 10.1 | -11.7 | 10.9 | . | . | .
COc1ccc(CN(C)c2ccc(S(=O)(=O)N3CCN(C)CC3)cc2[N+](=O)[O-])cc1OC | 18.2 | 30.1 | 74.5* | 11.1 | 16.4 | 74.4* | 35.3* | 45.2*
CCCC[C@H](C(=O)N(C)c1ccccc1)[C@@H](O)c1ccc(Cl)cc1 | . | . | . | . | -3.6 | . | . | .
COC(=O)C1CN(Cc2ccc(OC)cc2)CCS(=O)(=O)N1Cc1cn(Cc2ccccc2)nn1 (stereo not drawn) | . | . | . | . | 5.1 | . | . | .
COc1ccc(CNCc2cc(OC)ccc2OC)cc1 | -5.6 | 18.0 | 19.5 | 0.3 | 21.4 | . | . | .
O=c1ccc(-c2ccc(S(=O)(=O)NCC3CCN(Cc4cccc(F)c4)CC3)s2)n[nH]1 | 19.0 | 0.5 | 59.2* | 2.3 | -14.6 | 12.5 | 21.9 | -4.8
Cc1ccc2[nH]c3c(N4CCc5ccccc5C4)ncnc3c2c1 | -6.0 | -22.5 | 72.7* | -11.6 | -8.4 | 77.2* | 38.3* | -22.1
CCCCCCCOc1ccc(OC(=O)c2ccncc2)cc1 | 0.1 | -4.4 | 74.1* | -14.5 | -34.2 | 63.1* | 20.3 | 9.8
O=S(=O)(NCCc1ccccc1)c1ccc(F)cc1 | -5.6 | -25.3 | 52.0 | -3.6 | 8.9 | 36.0 | 24.9 | -13.4
